Compounds without any hit were thinned out: in the full panel of roughly 83,000, 20% have a hit.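 Values shown are percent growth following 48 h exposure of cells in 96-well plates to a single concentration of compound; below 10 was considered active.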 Values without a mark were called inactive. Activity calls are given as the source filed them.

Among the test systems are NCI-H23 lung; NCI-H226 lung; NCI-H322M lung; HOP-62 NSCLC; NCI-H460 lung; HOP-92 NSCLC; NCI-H522 lung; A549/ATCC NSCLC; 786-0 renal; COLO 205 colon; DU-145 prostate; K-562 leukemia; MALME-3M melanoma; MDA-MB-231 breast; RXF 393 renal; SF-268 CNS; SF-295 CNS; SF-539 CNS; UACC-257 melanoma; M14 melanoma.
What all share (assay): NCI-60 one-dose screen, 48 h (100 = growth as untreated, 0 = no growth, -100 = all killed)
What all share (conditions): 10 µM unless noted

Take `COC(=O)C(c1ccccc1)C(CC(=O)c1ccccc1)c1ccccc1` (stereo not given): the growth in the assay with NCI-H23 lung was 78.3%; in the assay on NCI-H226 lung, 75.1%; with NCI-H322M lung it was 75.6%; with HOP-62 NSCLC, 91.4%; in the assay on NCI-H460 lung, 109%; in the assay with HOP-92 NSCLC, 62.6%. Further, the growth in the assay with NCI-H522 lung is 61.9%; in the assay with A549/ATCC NSCLC, 95.4%; in the assay on 786-0 renal, 106%; in the assay with COLO 205 colon, 105%; with DU-145 prostate it was 95.8%; in the assay with K-562 leukemia, 73.1%. For the same compound, the growth in the assay on MALME-3M melanoma was 69.7%; with MDA-MB-231 breast, 98.1%; in the assay with RXF 393 renal it was 80.9%; in the assay on SF-268 CNS, 83.8%; in the assay with SF-295 CNS, 79.9%; with SF-539 CNS, 98.6%. For the same compound, the growth was 101% with UACC-257 melanoma and 103% with M14 melanoma.
As for `COc1ccc2nc(N=Nc3c(O)ccc4ccccc34)sc2c1`, the growth is 31.6% in the assay with NCI-H23 lung; 55% with NCI-H226 lung; 43.8% in the assay with NCI-H322M lung; 30.2% in the assay on HOP-62 NSCLC; 6.32% (active) in the assay on NCI-H460 lung; 60.9% in the assay on HOP-92 NSCLC. Besides, the growth in the assay with NCI-H522 lung was 61.2%; with A549/ATCC NSCLC it was 24.6%; in the assay on 786-0 renal it was 14.7%; in the assay on COLO 205 colon it was 33.1%; with DU-145 prostate, 37.1%; in the assay with K-562 leukemia, 19.1%. Besides, the growth is 57.5% in the assay on MALME-3M melanoma; 45.2% in the assay with MDA-MB-231 breast; 52.4% with RXF 393 renal; 33.4% in the assay on SF-268 CNS; 16.5% in the assay with SF-295 CNS; 22.9% in the assay on SF-539 CNS. In addition, the figures for the growth in the assay on UACC-257 melanoma and in the assay with M14 melanoma were 36.9% and 1.92% (active), respectively.
Take `CN1CCCC1=Nc1ccccc1`: the growth is 93.7% in the assay with NCI-H23 lung; 104% with NCI-H226 lung; 99.2% in the assay on NCI-H322M lung; 103% in the assay with HOP-62 NSCLC; 111% in the assay with NCI-H460 lung; 89% in the assay on HOP-92 NSCLC. The growth in the assay on NCI-H522 lung is 83.2%; in the assay with A549/ATCC NSCLC it was 97.9%; in the assay on 786-0 renal, 115%; in the assay on COLO 205 colon, 110%; in the assay with DU-145 prostate it was 116%; in the assay on K-562 leukemia it was 100%. Further, the growth was 104% in the assay on MALME-3M melanoma; 109% with MDA-MB-231 breast; 103% in the assay with RXF 393 renal; 124% with SF-268 CNS; 96.7% in the assay with SF-295 CNS; 113% in the assay with SF-539 CNS. Further, the results for the growth in the assay on UACC-257 melanoma and in the assay with M14 melanoma were 101% and 117%, respectively.
Regarding `O=S(=O)(c1ccc(N/N=C\c2ccccc2)cc1)c1ccc(N/N=C/c2ccccc2)cc1`, the growth in the assay on NCI-H23 lung is 43.6%; with NCI-H226 lung it was 83.3%; with NCI-H322M lung it was 80%; in the assay on HOP-62 NSCLC it was 46.6%; with NCI-H460 lung, 40.4%; with HOP-92 NSCLC, 8.56% (active). Besides, the growth with NCI-H522 lung was 60%; in the assay on A549/ATCC NSCLC, 60%; with 786-0 renal it was 83.4%; in the assay with COLO 205 colon it was 88.9%; with DU-145 prostate, 69%; in the assay on K-562 leukemia it was 79.9%. Further, the growth is 55.4% with MALME-3M melanoma; 49.4% with MDA-MB-231 breast; 72.8% in the assay on RXF 393 renal; 75.1% in the assay on SF-268 CNS; 58.2% in the assay on SF-295 CNS; 65.9% in the assay on SF-539 CNS. Moreover, the values for the growth with UACC-257 melanoma and in the assay with M14 melanoma were 80.5% and 76.7%, respectively.
Regarding `NC(=S)N/N=C(\c1ccc(Cl)cc1)C1CC1`, the growth is 89.7% with NCI-H23 lung; 74.7% in the assay on NCI-H226 lung; 88% with NCI-H322M lung; 80.1% with HOP-62 NSCLC; 102% in the assay with NCI-H460 lung; 97.2% in the assay with HOP-92 NSCLC. Also, the growth was 97.3% with NCI-H522 lung; 92.5% with A549/ATCC NSCLC; 105% in the assay on 786-0 renal; 92.6% in the assay on COLO 205 colon; 99% with DU-145 prostate; 38.3% with K-562 leukemia. The growth was 87.1% in the assay on MALME-3M melanoma; 70% with MDA-MB-231 breast; 104% with RXF 393 renal; 98.2% with SF-268 CNS; 83.1% in the assay with SF-295 CNS; 88.6% with SF-539 CNS. The growth with UACC-257 melanoma is 63.7%; with M14 melanoma, 87.7%.
Take `CCCCCCN(C)Cc1ccc(OCCOc2ccc(CN(C)CCCCCC)cc2)cc1`: the growth was 11% with NCI-H23 lung; 50% with NCI-H226 lung; 3.16% (active) in the assay with NCI-H322M lung; 17.9% in the assay with HOP-62 NSCLC; -77.5% (active) in the assay on NCI-H460 lung; -9.72% (active) with HOP-92 NSCLC. Further, the growth was 35.3% in the assay on NCI-H522 lung; 44% in the assay on A549/ATCC NSCLC; -72.6% (active) with 786-0 renal; -67.4% (active) with COLO 205 colon; 50.1% with DU-145 prostate; -20.7% (active) with K-562 leukemia. For the same compound, the growth is -80.6% (active) in the assay with MALME-3M melanoma; 4.17% (active) in the assay with MDA-MB-231 breast; -29.2% (active) in the assay with RXF 393 renal; 45.5% in the assay with SF-268 CNS; -51.9% (active) in the assay with SF-295 CNS; 13.5% in the assay with SF-539 CNS. In addition, the growth in the assay on UACC-257 melanoma was -52.5% (active); in the assay on M14 melanoma it was -96.9% (active).
For the compound `Nc1cc(N)c2cccnc2c1O`, the growth in the assay on NCI-H23 lung was 35.5%; with NCI-H226 lung, 89.8%; in the assay on NCI-H322M lung, 78%; in the assay on HOP-62 NSCLC, 69.5%; in the assay with NCI-H460 lung, 15.2%; in the assay on HOP-92 NSCLC it was 72.3%. Also, the growth is 67.2% in the assay on NCI-H522 lung; 63% with A549/ATCC NSCLC; 89.8% with 786-0 renal; 102% in the assay with COLO 205 colon; 72.7% in the assay on DU-145 prostate; 37.5% in the assay with K-562 leukemia. Besides, the growth is 85% with MALME-3M melanoma; 78.6% with MDA-MB-231 breast; 74.9% in the assay on RXF 393 renal; 83.4% in the assay with SF-268 CNS; 63.2% in the assay with SF-295 CNS; 66.1% in the assay on SF-539 CNS. In addition, the values for the growth in the assay on UACC-257 melanoma and in the assay on M14 melanoma were 76.1% and 76.5%, respectively.
Take `CCCCCN1C=C/C(=C\C(=O)N(C)c2ccc(Br)cc2)c2ccccc21`: the growth in the assay on NCI-H23 lung is 87.3%; with NCI-H226 lung, 86.3%; with NCI-H322M lung, 98.8%; in the assay on HOP-62 NSCLC it was 94.5%; in the assay with NCI-H460 lung, 105%; with HOP-92 NSCLC it was 82.7%. Also, the growth is 82.1% in the assay with NCI-H522 lung; 95.2% with A549/ATCC NSCLC; 98% in the assay with 786-0 renal; 108% in the assay on COLO 205 colon; 104% in the assay with DU-145 prostate; 76.5% with K-562 leukemia. Besides, the growth in the assay on MALME-3M melanoma was 96.9%; in the assay on MDA-MB-231 breast it was 101%; in the assay on RXF 393 renal, 92.9%; in the assay on SF-268 CNS it was 96.2%; with SF-295 CNS, 99.2%; in the assay with SF-539 CNS it was 102%. Besides, the values for the growth with UACC-257 melanoma and in the assay on M14 melanoma were 95.1% and 104%, respectively.

These data come from PubChem BioAssay (NCI).
